This note sets out measurements from PubChem BioAssay (EPA / NIEHS).

The nature of assay [1]: ATG_CRE_CIS: Attagene CIS-FACTORIAL HepG2 Assay for human cAMP Responsive Element (CRE) binding protein 3 (AID 2282926). The settings on record: HepG2 CRE cis-reporter, Attagene multiplexed mRNA; actives raise or lower the signal. Summed up:
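Transfected HepG2 were treated for 24 hours, then RNA was extracted and reporter cDNA amplified with sequence-specific primers. Labelled fragments were separated by capillary electrophoresis, and the CRE signal was fitted bidirectionally with DMSO as baseline.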

In assay [2] the target is CCAAT/enhancer-binding protein beta (Homo sapiens) (UniProt P17676). The experiment in a line: ATG_C_EBP_CIS: Attagene CIS-FACTORIAL HepG2 Assay for human CCAAT/Enhancer Binding Protein (C/EBP) beta (AID 2282927). The following applies: HepG2 Attagene cis-factorial transcription factor reporter; actives raise or lower the signal. The method, boiled down:
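Following a 24 h incubation with test chemical, transfected HepG2 cells yielded RNA whose reporter transcripts were quantified by RT-PCR and fluorescent capillary electrophoresis, with DMSO serving as baseline for bidirectional fitting.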

Assay [3] in a line: ATG_CMV_CIS: Attagene CIS-FACTORIAL HepG2 Assay for human CMV (Internal Marker) (AID 2282928).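 Note: endpoint acts as a background internal control marker rather than a target.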 The following applies: HepG2 CMV promoter reporter, transcription factor profiling; actives raise or lower the signal. The method, boiled down:
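After transient transfection of HepG2 with reporter transcription units driven by cis-regulatory promoters, cells receive test chemical for 24 h. Labeled reporter amplicons, digested with HpaI, are sized and quantified by capillary electrophoresis against DMSO.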

A short description of assay [4]: ATG_DR4_LXR_CIS: Attagene CIS-FACTORIAL HepG2 Assay for human Liver X Receptor (LXR), DR4 submotif (AID 2282929). The settings on record: HepG2 Attagene DR4 cis-reporter, mRNA transcription; actives raise or lower the signal. Summed up: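 Measures endogenous transcription factor activity via a DR4-driven reporter transcript in human HepG2 cells. Compounds incubated 24 h; mRNA quantified by RT-PCR and capillary electrophoresis, analysed as gain or loss of signal versus DMSO.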

Assay [5] addresses Aryl hydrocarbon receptor (Homo sapiens) (UniProt P35869). The experiment in a line: ATG_Ahr_CIS: Attagene CIS-FACTORIAL HepG2 Assay for human Aryl Hydrocarbon Receptor (Ahr) (AID 2282930). The settings on record: HepG2 AhR cis-factorial reporter transcription; actives raise or lower the signal. The method, boiled down:
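Values derive from bidirectional fitting against DMSO negative control. Underlying signal: cis-element reporter mRNA in transiently transfected HepG2, harvested 24 h post-dose and measured by RT-PCR plus capillary electrophoresis.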

Assay [6] is described as follows: ATG_AP_1_CIS: Attagene CIS-FACTORIAL HepG2 Assay for human Activator Protein 1 (AP-1) (AID 2282931). The following applies: HepG2 Attagene cis-factorial AP-1 reporter mRNA; actives raise or lower the signal. Summed up: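 Bidirectional concentration-response fitting against DMSO controls. Underlying signal: reporter mRNA from cis-promoter constructs in transiently transfected HepG2, measured after 24 h by RT-PCR and capillary electrophoresis.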

A short description of assay [7]: ATG_AP_2_CIS: Attagene CIS-FACTORIAL HepG2 Assay for human Activator Protein 2 (AP-2) (AID 2282932). The settings on record: HepG2 AP-2 cis-reporter, Attagene transcription factor profiling; actives raise or lower the signal. Summed up: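 HepG2 cells were transiently transfected with multiple cis-promoter reporter transcription units and dosed for 24 h. Reporter mRNA was measured by RT-PCR with capillary electrophoresis fluorescence; bidirectional fits relative to DMSO baseline.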

Assay [8] is described as follows: ATG_BRE_CIS: Attagene CIS-FACTORIAL HepG2 Assay for human Bone Morphogenetic Protein (BMP) Response Element (BRE) (AID 2282933). The following applies: HepG2 BMP response element reporter, Attagene transcription factor profiling; actives raise or lower the signal. The method, boiled down:
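After a 24 h chemical treatment, transiently transfected HepG2 cells were lysed for RNA; reporter transcripts were quantified by fluorescent RT-PCR and capillary electrophoresis, normalised to DMSO.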

Assay [9] concerns the target Retinoic acid receptor alpha (Homo sapiens) (UniProt P10276). Nature of the assay: ATG_DR5_RAR_CIS: Attagene CIS-FACTORIAL HepG2 Assay for human Retinoic Acid Receptor Alpha (RARE), DR5 submotif (AID 2282934).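 For AC50: reporter responds to endogenous RAR alpha beta and gamma in HepG2 not RARA alone.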 The settings on record: HepG2 Attagene cis-factorial RARE DR5 reporter, mRNA; actives raise or lower the signal. The method, boiled down:
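Endpoint fitted in both directions relative to DMSO as negative control. It reflects DR5 cis-element reporter mRNA induction in transiently transfected HepG2 cells, measured 24 h after dosing through RT-PCR and fluorescent capillary electrophoresis.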

Assay [10] deals with Transcription factor E2F1 (Homo sapiens) (UniProt Q01094). The experiment in a line: ATG_E2F_CIS: Attagene CIS-FACTORIAL HepG2 Assay for human E2F Transcription Factor 1 (AID 2282935). The settings on record: HepG2 Attagene cis-reporter, E2F reporter RNA transcripts; actives raise or lower the signal. The method, boiled down:
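HepG2 cells transiently transfected with multiplexed cis-element reporter units, dosed for 24 h. Reporter mRNA measured by RT-PCR, 6-FAM primer-extension labeling, HpaI digestion and capillary electrophoresis; bidirectional fit versus DMSO baseline.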

A short description of assay [11]: ATG_E_Box_CIS: Attagene CIS-FACTORIAL HepG2 Assay for human Enhancer Box (E-box) (AID 2282936). The following applies: HepG2 E-box cis-reporter transcription, actives raise or lower the signal. The method, boiled down:
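HepG2 cells transiently transfected with multiplexed cis-element reporter units sensing endogenous transcription factor activity; 24 h compound exposure. Reporter mRNA measured by RT-PCR, 6-FAM primer extension, HpaI digestion and capillary electrophoresis; bidirectional fit versus DMSO.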

Assay [12] in a line: ATG_M_61_CIS: Attagene CIS-FACTORIAL HepG2 Assay for M61 Transcription Factor (Internal Marker) (AID 2282937). The following applies: HepG2 Attagene CIS-FACTORIAL M61 internal marker reporter; actives raise or lower the signal. Summed up: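 Fluorescence from labelled cDNA fragments, separated by capillary electrophoresis, quantifies reporter induction. HepG2 cells bearing transiently transfected cis-promoter MRTUs were incubated with test chemical for 24 h; DMSO defined baseline for gain/loss fitting.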

A short description of assay [13]: ATG_EGR_CIS: Attagene CIS-FACTORIAL HepG2 Assay for human Early Growth Response 1 (EGR1) (AID 2282938). The settings on record: HepG2 Attagene CIS-FACTORIAL EGR reporter mRNA; actives raise or lower the signal. Summed up:
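Cell-based multiplex transcription assay: HepG2 carrying transfected cis-element reporter units, 24 h chemical treatment. Fluorescence from capillary electrophoresis of RT-PCR products gives mRNA levels; fitting is bidirectional relative to DMSO.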

A short description of assay [14]: ATG_M_19_CIS: Attagene CIS-FACTORIAL HepG2 Assay for M19 Transcription Factor (Internal Marker) (AID 2282939). The settings on record: HepG2 Attagene CIS-FACTORIAL M19 internal marker reporter; actives raise or lower the signal. The method, boiled down: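 In this multiplexed cell assay, transiently transfected HepG2 reporter units report endogenous transcription-factor activity; after 24 hours of treatment, labelled reporter cDNA fragments are quantified by capillary electrophoresis and fitted bidirectionally against DMSO.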

Assay [15] in a line: ATG_Ets_CIS: Attagene CIS-FACTORIAL HepG2 Assay for human Erythroblast Transformation Specific (ETS) (AID 2282941). The settings on record: HepG2 ETS cis-reporter transcription, actives raise or lower the signal. Summed up: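 Human HepG2 hepatoma cells were transiently transfected with promoter-driven reporter constructs and treated for 24 hours. Reporter transcripts were quantified by RT-PCR with fluorescent primer extension; bidirectional curve fitting used DMSO as reference.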

Assay [16] addresses Hepatocyte nuclear factor 3-beta (Homo sapiens) (UniProt Q9Y261). The experiment in a line: ATG_FoxA2_CIS: Attagene CIS-FACTORIAL HepG2 Assay for human Forkhead box A2 (FOXA2) (AID 2282942). The following applies: HepG2 cis-reporter transcription factor activity, 24 h; actives raise or lower the signal. The method, boiled down:
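In transiently transfected human HepG2 cells, promoter-driven reporter mRNA levels after 24 h chemical exposure are determined via RT-PCR with capillary electrophoresis. DMSO serves as baseline for bidirectional fitting.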

A short description of assay [17]: ATG_FoxO_CIS: Attagene CIS-FACTORIAL HepG2 Assay for human Forkhead box O (FoxO) (AID 2282943). The following applies: HepG2 Attagene cis-reporter, FoxO element, mRNA; actives raise or lower the signal. Summed up:
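Values reflect reporter mRNA induction or loss in HepG2 cells 24 h post-dosing, fitted bidirectionally with DMSO as negative control and baseline. Detection used RT-PCR and fluorescence capillary electrophoresis.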

Assay [18] is described as follows: ATG_GATA_CIS: Attagene CIS-FACTORIAL HepG2 Assay for human GATA Binding Protein (AID 2282944). The settings on record: HepG2 GATA cis-element reporter, Attagene multiplex mRNA; actives raise or lower the signal. The method, boiled down:
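Measures endogenous transcription factor-driven reporter mRNA in HepG2 cells transiently carrying cis-regulated constructs. 24 h dosing; RNA via oligo(dT) reverse transcription, PCR, HpaI digestion, capillary electrophoresis; fitted relative to DMSO.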

Assay [19] can be described thus: ATG_GLI_CIS: Attagene CIS-FACTORIAL HepG2 Assay for human Zinc Finger Protein GLI1 (AID 2282945). The settings on record: HepG2, Attagene cis-factorial reporter mRNA, GLI element; actives raise or lower the signal. The method, boiled down:
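HepG2 cells transiently transfected with cis-promoter multiplexed reporter units report endogenous transcription factor activity. After 24 h chemical exposure, reporter mRNA was quantified by RT-PCR, 6-FAM labelling, HpaI digestion and capillary electrophoresis, with bidirectional fitting against DMSO.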

Assay [20] addresses Bile acid receptor (Homo sapiens) (UniProt Q96RI1). Nature of the assay: ATG_IR1_CIS: Attagene CIS-FACTORIAL HepG2 Assay for human Nuclear Receptor Subfamily 1 Group H Member 4 (NR1H4), IR1 submotif (AID 2282946). The following applies: IR1 reporter transcription, actives raise or lower the signal. Summed up: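 Transient MRTU transfection, HepG2; 24 h dosing; RNA → RT-PCR → 6-FAM primer extension → HpaI digest → capillary electrophoresis fluorescence. Gain/loss of signal fitted relative to DMSO.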

Active and inactive are the calls of the source. Rule for the calls: active = hit-call score of the fitted dose curve at least 0.9, where 1 is the maximum; inactive = score below 0.9.

Aryl hydrocarbon receptor (Homo sapiens), sequence (P35869 whole entry, looked up): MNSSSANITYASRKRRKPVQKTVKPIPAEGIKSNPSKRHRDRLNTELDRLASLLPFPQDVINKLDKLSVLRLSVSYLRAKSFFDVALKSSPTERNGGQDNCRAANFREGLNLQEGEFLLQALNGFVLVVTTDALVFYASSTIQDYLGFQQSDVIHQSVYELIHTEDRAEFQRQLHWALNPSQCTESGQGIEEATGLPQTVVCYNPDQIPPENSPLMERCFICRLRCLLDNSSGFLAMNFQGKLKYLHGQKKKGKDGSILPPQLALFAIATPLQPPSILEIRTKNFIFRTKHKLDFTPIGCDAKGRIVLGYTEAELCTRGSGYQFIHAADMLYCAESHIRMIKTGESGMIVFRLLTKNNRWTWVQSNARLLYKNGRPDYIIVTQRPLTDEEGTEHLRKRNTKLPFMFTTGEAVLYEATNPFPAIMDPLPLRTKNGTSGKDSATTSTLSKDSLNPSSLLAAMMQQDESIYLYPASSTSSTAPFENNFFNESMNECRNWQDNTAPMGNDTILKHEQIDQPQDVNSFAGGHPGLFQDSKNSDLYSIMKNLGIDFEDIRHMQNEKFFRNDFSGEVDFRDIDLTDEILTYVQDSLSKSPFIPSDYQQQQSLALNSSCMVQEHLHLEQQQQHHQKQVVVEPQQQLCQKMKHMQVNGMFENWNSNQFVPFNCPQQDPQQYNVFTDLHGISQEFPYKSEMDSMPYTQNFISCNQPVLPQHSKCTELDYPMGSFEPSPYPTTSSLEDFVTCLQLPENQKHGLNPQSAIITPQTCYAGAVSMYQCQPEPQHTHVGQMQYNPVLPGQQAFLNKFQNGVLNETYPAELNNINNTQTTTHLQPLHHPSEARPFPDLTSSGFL
Transcription factor E2F1 (Homo sapiens), sequence (Q01094 whole entry, looked up): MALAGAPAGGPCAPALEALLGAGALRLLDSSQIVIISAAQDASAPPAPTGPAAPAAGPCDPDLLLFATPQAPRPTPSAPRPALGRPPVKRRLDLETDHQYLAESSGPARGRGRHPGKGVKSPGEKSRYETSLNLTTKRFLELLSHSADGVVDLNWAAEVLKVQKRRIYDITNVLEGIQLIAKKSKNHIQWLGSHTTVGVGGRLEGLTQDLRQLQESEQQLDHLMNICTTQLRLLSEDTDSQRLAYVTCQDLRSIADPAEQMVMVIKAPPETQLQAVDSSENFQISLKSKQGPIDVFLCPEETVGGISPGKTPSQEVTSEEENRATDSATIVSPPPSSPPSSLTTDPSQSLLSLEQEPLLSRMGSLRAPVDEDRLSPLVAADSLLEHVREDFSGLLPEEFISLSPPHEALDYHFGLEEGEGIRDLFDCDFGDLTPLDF
CCAAT/enhancer-binding protein beta (Homo sapiens), sequence (P17676 whole entry, looked up): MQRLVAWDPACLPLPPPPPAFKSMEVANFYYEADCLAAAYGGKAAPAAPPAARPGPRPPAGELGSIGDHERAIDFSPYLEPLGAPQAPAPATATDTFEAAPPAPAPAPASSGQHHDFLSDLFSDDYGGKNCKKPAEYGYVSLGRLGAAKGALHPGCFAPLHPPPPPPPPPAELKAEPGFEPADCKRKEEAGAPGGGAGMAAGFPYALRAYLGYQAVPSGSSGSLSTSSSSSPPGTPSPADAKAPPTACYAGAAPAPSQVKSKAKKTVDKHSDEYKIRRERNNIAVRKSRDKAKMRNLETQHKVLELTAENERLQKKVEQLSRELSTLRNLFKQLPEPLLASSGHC
Retinoic acid receptor alpha (Homo sapiens), sequence (P10276 whole entry, looked up): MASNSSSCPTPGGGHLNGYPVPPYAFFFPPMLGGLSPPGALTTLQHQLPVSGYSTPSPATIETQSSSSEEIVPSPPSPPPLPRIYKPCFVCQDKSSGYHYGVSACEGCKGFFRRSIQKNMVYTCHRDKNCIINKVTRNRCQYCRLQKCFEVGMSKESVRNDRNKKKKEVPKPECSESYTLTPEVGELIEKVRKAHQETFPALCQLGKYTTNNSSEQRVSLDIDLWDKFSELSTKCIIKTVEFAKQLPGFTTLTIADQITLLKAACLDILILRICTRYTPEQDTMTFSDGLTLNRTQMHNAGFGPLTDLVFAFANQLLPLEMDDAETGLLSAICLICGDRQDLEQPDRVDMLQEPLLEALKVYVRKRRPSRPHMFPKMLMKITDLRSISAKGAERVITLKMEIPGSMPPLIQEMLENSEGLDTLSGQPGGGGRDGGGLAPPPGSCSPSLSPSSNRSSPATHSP
Hepatocyte nuclear factor 3-beta (Homo sapiens), sequence (Q9Y261 whole entry, looked up): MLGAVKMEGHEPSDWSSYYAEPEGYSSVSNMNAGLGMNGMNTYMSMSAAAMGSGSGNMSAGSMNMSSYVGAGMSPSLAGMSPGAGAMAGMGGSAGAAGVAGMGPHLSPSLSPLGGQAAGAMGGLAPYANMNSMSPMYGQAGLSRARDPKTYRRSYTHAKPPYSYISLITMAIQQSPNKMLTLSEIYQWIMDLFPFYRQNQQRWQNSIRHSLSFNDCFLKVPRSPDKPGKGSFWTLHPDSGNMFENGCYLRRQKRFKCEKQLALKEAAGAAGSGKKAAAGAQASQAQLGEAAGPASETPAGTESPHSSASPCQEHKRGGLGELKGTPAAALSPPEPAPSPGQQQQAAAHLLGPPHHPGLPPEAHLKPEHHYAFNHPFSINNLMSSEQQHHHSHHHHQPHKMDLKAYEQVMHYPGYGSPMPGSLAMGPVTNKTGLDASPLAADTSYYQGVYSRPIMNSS
Bile acid receptor (Homo sapiens), sequence (Q96RI1 whole entry, looked up): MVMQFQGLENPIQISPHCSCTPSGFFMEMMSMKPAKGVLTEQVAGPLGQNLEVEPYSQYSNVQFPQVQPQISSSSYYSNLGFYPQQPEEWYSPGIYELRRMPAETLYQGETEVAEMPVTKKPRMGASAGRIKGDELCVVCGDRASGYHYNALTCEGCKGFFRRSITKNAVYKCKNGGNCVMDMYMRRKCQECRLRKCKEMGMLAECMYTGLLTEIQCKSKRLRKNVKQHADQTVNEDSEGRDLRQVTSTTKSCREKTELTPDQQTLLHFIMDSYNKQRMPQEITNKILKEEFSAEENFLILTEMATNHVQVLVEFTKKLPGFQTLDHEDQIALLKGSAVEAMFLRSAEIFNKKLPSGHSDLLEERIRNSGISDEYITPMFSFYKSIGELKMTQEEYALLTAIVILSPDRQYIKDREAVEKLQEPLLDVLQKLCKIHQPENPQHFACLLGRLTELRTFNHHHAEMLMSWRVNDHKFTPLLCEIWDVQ

As for `CCOP(=S)(Oc1cnc(C(C)(C)C)nc1)OC(C)C` (centres undefined), the result in [1], in assay [5], in [7], in assay [10], in [12] and in assay [14] was inactive. Moreover, the compound was classed as inactive in assay [15], in assay [16], in assay [17] and in [18]. The AC50 is 2.22 µM (active) in assay [2]; 50 µM (active) in assay [3]; 12.9 µM (active) in assay [4]; 62.2 µM (active) in assay [6]; 50 µM (active) in assay [8]; 12 µM (active) in [9]. Further, the AC50 in assay [11] was 27 µM (active); in assay [13], 19.3 µM (active); in assay [19], 50 µM (active).
Regarding `CNc1cnn(-c2cccc(C(F)(F)F)c2)c(=O)c1Cl`, the results for the AC50 in [1], in assay [6] and in assay [8] were 19.7 µM (active), 29.5 µM (active) and 17.8 µM (active), respectively. Moreover, the outcome in assay [2], in assay [3], in assay [4], in assay [5], in assay [7] and in assay [9] was inactive. The call in assay [10], in assay [11], in assay [12], in assay [13], in assay [14] and in [15] was inactive. The result in assay [16], in assay [17], in [19] and in [20] was inactive.
Take `CON=C(C(=O)OC)c1ccccc1CON=C(C)c1cccc(C(F)(F)F)c1`: the call in assay [1], in assay [3], in assay [5], in assay [6], in assay [7] and in assay [9] was inactive. Also, the call in assay [10], in assay [12], in assay [13], in assay [14], in [15] and in assay [16] was inactive. In addition, the call in assay [17] and in assay [19] was inactive. Besides, the AC50 was 66.7 µM (active) in [2], 24 µM (active) in [4], 25 µM (active) in assay [8] and 12.5 µM (active) in assay [11].
Turning to `CCCCN(CC)c1c([N+](=O)[O-])cc(C(F)(F)F)cc1[N+](=O)[O-]`, the result in assay [1], in assay [2], in assay [3], in assay [4], in [5] and in assay [6] was inactive. For the same compound, the result in assay [7], in assay [8], in [10], in assay [11], in assay [12] and in assay [13] was inactive. The compound was classed as inactive in assay [14], in [15], in assay [16], in [17] and in assay [19]. In addition, in [9], the AC50 was 20.1 µM (active).

The term AC50 denotes the concentration giving half of the maximal activity seen.
